Records with an inconclusive call do not appear. Calls of active or inactive are those of the source. Unless noted, the call rests on the fitted dose curve; in most records, active means well fitted curve in the direction sought with a large enough effect in the repeat runs; inconclusive means weak or mixed curves; inactive means no such curve, though single readings can be large; an effect the other way counts as inactive or inconclusive.
Columns and labels:
[1] = qHTS assay to identify small molecule agonists of the hypoxia (HIF-1) signaling pathway - cell viability counter screen (AID 1224844; calls by dose curve; further: nearly all actives have a fitted effect of over 50% in size)
Procedure, shortened: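 Tox21 10K compounds were added to HRE-bla ME-180 cells (0.5% dialyzed FBS) and incubated 17 hrs at 37C; ATP-based CellTiter-Glo luminescence then reported cell viability in the same wells.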

[2] = qHTS assay to identify small molecule agonists of H2AX (AID 1224845; active means well fitted activation curve with a large enough effect in the signal ratio in the repeat runs, not every such curve was filed as active; the % refers to the signal ratio)
Procedure, shortened: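 Wild-type CHO-K1 cells, plated overnight, exposed 3hr at 37C to 15 concentrations (0.76% DMSO final). Lysed, then HTRF anti-pH2AX (S139) cryptate and anti-H2AX-d2 antibodies, 24 hr room temperature; 665/620 nm emission read.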

[3] = qHTS assay to identify small molecule agonists of the hypoxia (HIF-1) signaling pathway (AID 1224846; active means well fitted activation curve with a large enough effect in the signal ratio in the repeat runs, not every such curve was filed as active; the % refers to the signal ratio)
Procedure, shortened: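 Steps: seed ME-180 HRE-bla cells (2,000/well, 0.5% dialyzed FBS); incubate 5 hrs at 37C; pin-transfer compounds or DMSO; incubate 17 hrs; add LiveBLAzer B/G substrate CCF4-AM; measure reporter activation by FRET.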

[4] = qHTS RealTime-Glo MT Cell Viability Assay in HepG2 cells - 24 hour (AID 1224867); further: nearly all actives have a fitted effect of over 50% in size
Procedure, shortened: (§1)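 Cell number in HepG2 cultures estimated from NanoLuc luminescence generated by metabolic reduction of a prosubstrate by living cells. The homogeneous, nonlytic format allowed repeated reads at 0, 8, 16, 24, 32 and 40 h of compound exposure.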

[5] = qHTS RealTime-Glo MT Cell Viability Assay in HEK293 cells - 32 hour (AID 1224868); further: top concentration of the series differs between compounds; nearly all actives have a fitted effect of over 50% in size
Procedure, shortened: (§2)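 Homogeneous bioluminescent viability format in HEK293 cells (600 cells/well). Following 5 h at 37 C/5% CO2, 23 nL compound was pintooled; the signal was measured repeatedly during 40 h incubation.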

[6] = A CellTox Green Cytotoxicity Assay to monitor cytotoxicity in HEK293 cells - 0 hour (AID 1224869); further: nearly all actives have a fitted effect of over 50% in size
Procedure, shortened: (§3)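 Cytotoxicity was tracked continuously in HEK293 cells by a DNA-binding dye excluded from viable cells. Compounds were transferred in DMSO 5 h after seeding; fluorescence was recorded at intervals up to 40 h.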

[7] = qHTS RealTime-Glo MT Cell Viability Assay in HepG2 cells - 40 hour (AID 1224870); further: nearly all actives have a fitted effect of over 50% in size
Procedure, shortened: (§4)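 HepG2 cells (600/well) mixed with RealTime-Glo MT reagent, settled 5 h at 37 C/5% CO2 before compound addition. Nonlytic NanoLuc luminescence from viable-cell prosubstrate reduction read repeatedly during 40 h treatment at 37 C.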

[8] = A CellTox Green Cytotoxicity Assay to monitor cytotoxicity in HEK293 cells - 40 hour (AID 1224871); further: nearly all actives have a fitted effect of over 45% in size; further: potency means the concentration at half of the fitted maximal effect
Procedure, shortened: as §3

[9] = qHTS RealTime-Glo MT Cell Viability Assay in HEK293 cells - 16 hour (AID 1224872)
Procedure, shortened: as §2

[10] = qHTS RealTime-Glo MT Cell Viability Assay in HepG2 cells - 8 hour (AID 1224873); further: nearly all actives have a fitted effect of over 55% in size
Procedure, shortened: as §4

[11] = A CellTox Green Cytotoxicity Assay to monitor cytotoxicity in HEK293 cells - 24 hour (AID 1224875); further: nearly all actives have a fitted effect of over 45% in size
Procedure, shortened: as §3

[12] = A CellTox Green Cytotoxicity Assay to monitor cytotoxicity in HepG2 cells - 16 hour (AID 1224876); further: nearly all actives have a fitted effect of over 45% in size; further: potency means the concentration at half of the fitted maximal effect
Procedure, shortened: (§5)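 Real-time, homogeneous cytotoxicity readout: dead-cell DNA staining by CellTox Green in HepG2 monolayers, fluorescence measured at timed intervals up to 40 h of continuous compound exposure.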

[13] = qHTS RealTime-Glo MT Cell Viability Assay in HepG2 cells - 32 hour (AID 1224877); further: nearly all actives have a fitted effect of over 55% in size
Procedure, shortened: as §1

[14] = A CellTox Green Cytotoxicity Assay to monitor cytotoxicity in HepG2 cells - 24 hour (AID 1224878); further: nearly all actives have a fitted effect of over 45% in size; further: potency means the concentration at half of the fitted maximal effect
Procedure, shortened: as §5

[15] = qHTS RealTime-Glo MT Cell Viability Assay in HEK293 cells - 0 hour (AID 1224880)
Procedure, shortened: (§6)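 Nonlytic bioluminescent viability monitoring. HEK293 at 600 cells/well with reagent; 5 h settle; compound transfer by pintool; plates held at 37 C and read at set time points.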

[16] = qHTS assay to identify small molecule agonists of the estrogen related receptor (ERR) signaling pathway from Tox21 library (AID 1224849; calls by dose curve; further: nearly all actives have a fitted effect of over 15% in size); conditions: ERR reporter cell line, ONE-Glo luciferase, 18 h; at 92.4 µM (top of the series) unless noted
Procedure, shortened: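 Agonist signal is luciferase luminescence from an ERR reporter cell line treated 18 h at 37 C with DMSO-dissolved compounds, read 30 min after ONE-Glo addition at room temperature.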

[17] = qHTS RealTime-Glo MT Cell Viability Assay in HEK293 cells - 40 hour (AID 1224874); conditions: RealTime-Glo luminescence; max response: hits give low values; further: nearly all actives have a fitted effect of over 50% in size; further: potency means the concentration at half of the fitted maximal effect
Procedure, shortened: as §6

[18] = A CellTox Green Cytotoxicity Assay to monitor cytotoxicity in HepG2 cells - 40 hour (AID 1224879); further: nearly all actives have a fitted effect of over 40% in size; further: potency means the concentration at half of the fitted maximal effect
Procedure, shortened: as §5

[19] = qHTS assay to identify small molecule agonists of H2AX - cell viability counter screen (AID 1224847; calls by dose curve; further: top concentration of the series differs between compounds; nearly all actives have a fitted effect of over 30% in size)
Procedure, shortened: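 Cytotoxicity counter screen in wild-type CHO-K1 cells: a 3 hr compound treatment at 37C across 15 concentrations, followed by CellTiter-Glo luminescence to gauge viable cells.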

[20] = qHTS assay to identify small molecule antagonists of the estrogen related receptor (ERR) signaling pathway from Tox21 library (AID 1224848); further: nearly all actives have a fitted effect of over 50% in size
Procedure, shortened: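 ERR reporter cell line (from NTP) seeded 2,000 cells/well, rested 6 h at 37 C/5% CO2, then pin-dosed with compounds in DMSO. After 18 h at 37 C, ONE-Glo added; luminescence read after 30 min at room temperature.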
On the % scale 0 is the no-effect control and ±100 the full control effect.

CCOC(=O)CC(C)C
inactive: Potency [1] | Potency [2] | outcome [3] | Potency [4] | Potency [5] | Potency [6] | Potency [7] | Potency [8] | Potency [9] | Potency [10] | Potency [11] | Potency [12] | Potency [13] | Potency [14] | Potency [15]

Cc1ccc(C(=O)C(C)CN2CCCCC2)cc1 (centres undefined)
inactive: Potency [1] | Potency [2] | outcome [3] | activity change, positive = activation [16] 4.97% [at 42.5 µM] | Potency [4] | Potency [5] | Potency [6] | Potency [7] | Potency [9] | Potency [10] | max response [17] 11.5% | Potency [11] | Potency [12] | Potency [13] | Potency [14] | Potency [18] | Potency [15]

CC(=O)O[C@@H]1C(=O)O[C@@H]2[C@H]1OC(=O)[C@@H]2OC(C)=O
active: Potency [18] 26.8 µM
inactive: Potency [1] | Potency [2] | outcome [3] | Potency [4] | Potency [5] | Potency [6] | Potency [8] | Potency [9] | Potency [10] | max response [17] -24.6% | Potency [11] | Potency [13] | Potency [14] | Potency [15]

CC(C)(C)c1cc(CO)cc(C(C)(C)C)c1O
inactive: Potency [1] | Potency [2] | outcome [3] | activity change, positive = activation [16] -33.2% | Potency [4] | Potency [6] | Potency [7] | Potency [8] | Potency [10] | Potency [11] | Potency [12] | Potency [13] | Potency [14] | Potency [18] | Potency [15]

CC(=O)c1c(C)c([N+](=O)[O-])c(C(C)(C)C)c([N+](=O)[O-])c1C
inactive: Potency [1] | Potency [2] | outcome [3] | Potency [4] | Potency [5] | Potency [6] | Potency [7] | Potency [8] | Potency [10] | Potency [11] | Potency [12] | Potency [13] | Potency [14] | Potency [18] | Potency [15]

CC(Cc1cccc(C(F)(F)F)c1)NCCOC(=O)c1ccccc1 (centres undefined)
active: Potency [8] 21.3 µM
inactive: Potency [1] | Potency [2] | outcome [3] | Potency [4] | Potency [6] | Potency [7] | Potency [10] | Potency [11] | Potency [13] | Potency [15]

c1ccc(OCc2ccc(CCCN3CCOCC3)cc2)cc1
active: Potency [17] 21.3 µM | Potency [18] 21.3 µM
inactive: Potency [1] | Potency [2] | outcome [3] | activity change, positive = activation [16] -24.5% [at 42.5 µM] | Potency [4] | Potency [6] | Potency [7] | Potency [8] | Potency [10] | Potency [11] | Potency [13] | Potency [15]

COc1ccccc1OC(=O)Oc1ccccc1OC
inactive: Potency [1] | Potency [2] | outcome [3] | Potency [4] | Potency [5] | Potency [6] | Potency [7] | Potency [9] | Potency [10] | Potency [11] | Potency [12] | Potency [13] | Potency [14] | Potency [18] | Potency [15]

CN(C)CC/C=C1\c2ccccc2COc2ccccc21
inactive: Potency [1] | Potency [2] | Potency [19] | Potency [4] | Potency [5] | Potency [6] | Potency [7] | Potency [8] | Potency [9] | Potency [10] | max response [17] 3.53% | Potency [11] | Potency [12] | Potency [13] | Potency [14] | Potency [15]

O=C(c1ccc(O)cc1)c1ccc(O)cc1
active: activity change, positive = activation [16] 37.5%
inactive: Potency [1] | outcome [3] | Potency [19] | Potency [20] | Potency [4] | Potency [5] | Potency [6] | Potency [7] | Potency [9] | Potency [10] | max response [17] -22.8% | Potency [11] | Potency [12] | Potency [13] | Potency [14] | Potency [18] | Potency [15]

CC(C(=O)O)c1ccc(-c2ccccc2)c(F)c1 (centres undefined)
active: Potency [12] 49 µM | Potency [14] 54.9 µM
inactive: Potency [1] | Potency [2] | Potency [4] | Potency [5] | Potency [6] | Potency [7] | Potency [8] | Potency [9] | Potency [10] | Potency [11] | Potency [13] | Potency [15]

CCCCCCc1ccc(N)cc1
active: Potency [12] 49 µM | Potency [14] 49 µM | Potency [18] 49 µM
inactive: Potency [1] | outcome [3] | activity change, positive = activation [16] -26.6% | Potency [4] | Potency [5] | Potency [6] | Potency [7] | Potency [8] | Potency [9] | Potency [10] | max response [17] 4.72% | Potency [11] | Potency [13] | Potency [15]

CCOC(=O)C1=NN(c2ccccc2)C(=O)C1
inactive: Potency [1] | outcome [3] | Potency [19] | Potency [4] | Potency [6] | Potency [8] | Potency [9] | Potency [10] | max response [17] 1.57% | Potency [11] | Potency [12] | Potency [13] | Potency [14] | Potency [15]

O=C(C(=O)c1ccc(Br)cc1)c1ccc(Br)cc1
inactive: activity change, negative = cytotoxicity [1] -11.6% [at 15.8 µM] | activation [3] -1.03% [at 15.8 µM] | activity change, negative = cytotoxicity [19] 0.693% [at 31.6 µM] | activity change, positive = activation [16] 0.063% [at 19 µM] | activity change, negative = cytotoxicity [4] -0.799% [at 15.8 µM] | activity change, negative = cytotoxic [5] 3.98% [at 15.8 µM] | cytotoxicity [6] 1.99% [at 15.8 µM] | activity change, negative = cytotoxic [7] 6.88% [at 15.8 µM] | cytotoxicity increase [8] 0.336% [at 15.8 µM] | activity change, negative = cytotoxicity [9] 5.77% [at 15.8 µM] | viability change, negative = cytotoxic [10] -3.19% [at 15.8 µM] | max response [17] 0.201% | activity change [11] -0.496% [at 15.8 µM, hits give high values] | cytotoxicity increase [12] -6.44% [at 15.8 µM] | activity change, negative = cytotoxic [13] 2.16% [at 15.8 µM] | cytotoxicity [14] -10% [at 15.8 µM] | cytotoxicity increase [18] -10.2% [at 15.8 µM]

OC(CCN1CCCCC1)(c1ccccc1)C1CCCCC1 (centres undefined)
inactive: Potency [1] | Potency [2] | Potency [20] | activity change, positive = activation [16] 2.3% [at 42.5 µM] | Potency [4] | Potency [6] | Potency [7] | Potency [8] | Potency [9] | Potency [10] | max response [17] -21.9% | Potency [12] | Potency [13] | Potency [14] | Potency [18] | Potency [15]
